Results reported in PMC11995724, “Antibiotic target discovery by integrated phenotypic and activity-based profiling of electrophilic fragments” (Cell chemical biology, 2025).
Among all 3,200 compounds or so, about 75 (2%) showed an effect of 50% or more. Shown is part of a subset that was picked to be rich in strong results.

System: T1, S. aureus MSSA476
T1 construct: MSSA476
Design: species or system S. aureus MSSA476 (TSB) or V. cholerae SAD30 (LB); 384-well bacterial growth screen at 25 uM, OD600 relative to DMSO control
Details: relative growth, OD600, TSB; 25 µM; inhibitor

SMILES | % of control remaining [%]
N#CC(=Cc1cccc2ccccc12)C(=O)NCc1ccccc1 [8-O19, N-benzyl-2-cyano-3-(naphthalen-1-yl)prop-2-enamide] | 104.896
COCC(C)NC(=O)C(C#N)=Cc1cccc(F)c1F (stereo not shown) [9-F09, 2-cyano-3-(2,3-difluorophenyl)-N-(1-methoxypropan-2-yl)prop-2-enamide] | 101.873
N#CC(C(=O)CCl)=C1NC(C23CC4CC(CC(C4)C2)C3)=CS1 [10-F14, 2-[4-(adamantan-1-yl)-2,3-dihydro-1,3-thiazol-2-ylidene]-4-chloro-3-oxobutanenitrile] | 42.1875
C=CC(=O)N(CC)CC(=O)N1CCCC(F)(F)C1 [2-G14, N-[2-(3,3-difluoropiperidin-1-yl)-2-oxoethyl]-N-ethylprop-2-enamide] | 112.446
COc1ccc(C(=O)CCl)cc1Cl [10-D10, 2-chloro-1-(3-chloro-4-methoxyphenyl)ethan-1-one] | -0.3125
N#CC(=Cc1cnc2ccc(C#N)cn12)C(=O)Nc1ccc(F)cc1 [9-E20, 2-cyano-3-{6-cyanoimidazo[1,2-a]pyridin-3-yl}-N-(4-fluorophenyl)prop-2-enamide] | 103.67
CCc1ccc(C(=O)CCl)cc1 [10-F18, 2-chloro-1-(4-ethylphenyl)ethan-1-one] | 102.188
C=CC(=O)NC1CCCN(C(=O)CCC(F)(F)F)C1 (stereo not shown) [1-B03, N-[1-(4,4,4-trifluorobutanoyl)piperidin-3-yl]prop-2-enamide] | 102.681
C=CC(=O)N1CCC(n2nc(C)nc2O)CC1 [3-P21, 1-[4-(5-hydroxy-3-methyl-1H-1,2,4-triazol-1-yl)piperidin-1-yl]prop-2-en-1-one] | 126.077
Cc1ccc(C=C(C#N)C(=O)Nc2ccccc2Cl)s1 [9-C22, N-(2-chlorophenyl)-2-cyano-3-(5-methylthiophen-2-yl)prop-2-enamide] | 83.2959
CCCCNC(=O)C(C#N)=Cc1cccc(Cl)c1Cl [9-H11, N-butyl-2-cyano-3-(2,3-dichlorophenyl)prop-2-enamide] | 71.0112
COc1cc(NC(=O)CCl)cc(OC)c1 [4-G09, 2-chloro-N-(3,5-dimethoxyphenyl)acetamide] | 119.295
Cc1cc(C(=O)CCl)c(C)n1-c1ccc(C(F)(F)F)cc1 [10-J14, 2-chloro-1-{2,5-dimethyl-1-[4-(trifluoromethyl)phenyl]-1H-pyrrol-3-yl}ethan-1-one] | 0
Cc1nn(-c2ccccc2)c(Cl)c1C=C(C#N)C(=O)NC(C)C [9-J17, 3-(5-chloro-3-methyl-1-phenyl-1H-pyrazol-4-yl)-2-cyano-N-(propan-2-yl)prop-2-enamide] | 77.9026
N#CC(=Cc1ccc2c(c1)OCO2)C(=O)NCc1ccccc1 [8-A09, 3-(1,3-dioxaindan-5-yl)-N-benzyl-2-cyanoprop-2-enamide] | 113.527
Cc1cc(C(=O)CCl)c(C)n1-c1ccc(OC(F)F)c(Cl)c1 [10-K04, 2-chloro-1-{1-[3-chloro-4-(difluoromethoxy)phenyl]-2,5-dimethyl-1H-pyrrol-3-yl}ethan-1-one] | 0
O=C(CCl)N1N=C(c2cccs2)CC1c1cccs1 (stereo not shown) [4-O18, 1-[3,5-bis(thiophen-2-yl)-4,5-dihydro-1H-pyrazol-1-yl]-2-chloroethan-1-one] | 105.193
O=C1C=CC(=O)N1c1ccc(OC(F)F)cc1 [10-P11, 1-[4-(difluoromethoxy)phenyl]-2,5-dihydro-1H-pyrrole-2,5-dione] | 110.313
CC(=O)Nc1ccc(C(=O)CCl)cc1 [10-O12, N-[4-(2-chloroacetyl)phenyl]acetamide] | 6.875
O=C(CCl)NCC(=O)Nc1ccc(F)c(F)c1 [4-L16, 2-chloro-N-{[(3,4-difluorophenyl)carbamoyl]methyl}acetamide] | 109.004
N#Cc1cc([N+](=O)[O-])ccc1NC(=O)CCl [4-O09, 2-chloro-N-(2-cyano-4-nitrophenyl)acetamide] | 100.619
CCN(CC)C(=O)c1cccc(NC(=O)CCl)c1 [5-I03, 3-(2-chloroacetamido)-N,N-diethylbenzamide] | 102.732
CC(Cl)C(=O)N(Cc1ccccc1)Cc1ccccc1 (stereo not drawn) [5-K19, N,N-dibenzyl-2-chloropropanamide] | 103.097
Cc1cc(C(=O)CCl)c(C)n1-c1ccc(Cl)c(C(F)(F)F)c1 [10-L18, 2-chloro-1-{1-[4-chloro-3-(trifluoromethyl)phenyl]-2,5-dimethyl-1H-pyrrol-3-yl}ethan-1-one] | 0.3125
C=CC(=O)Nc1ccccc1CCC(N)=O [1-A18, N-[2-(2-carbamoylethyl)phenyl]prop-2-enamide] | 117.099
CCn1cc(S(=O)(=O)N2CCSSCC2)cn1 [10-N19, 5-[(1-ethyl-1H-pyrazol-4-yl)sulfonyl]-1,2,5-dithiazepane] | 97.1875
CC(Cl)C(=O)C=C1N(C)c2ccccc2C1(C)C (stereo not shown) [10-J22, 3-chloro-1-(1,3,3-trimethyl-2,3-dihydro-1H-indol-2-ylidene)butan-2-one] | 134.063
C=CC(=O)NC12CC3(C)CC(C)(CC(O)(C3)C1)C2 [1-K17, N-(3-hydroxy-5,7-dimethyladamantan-1-yl)prop-2-enamide] | 111.473
